Screens from PubChem.
IL-1B inflam inh – inflammasome signaling inhibition, IL-1 beta readout | activity change, % at 57.5 µM | AID 743279 | THP-1 LPS/ATP IL-1B secretion, AlphaLISA, 16 h; hits give low values | 4.7% of 360,000 active; in the data active means activity change below about -50%; inconclusive means mostly about -30% to -49%; further: on the % scale 0 is the no-effect control and ±100 the full control effect
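THP-1 cells pretreated 1 hr with compounds (up to 57.5 uM final), then stimulated with LPS (250 ng/mL final) plus ATP (1.25 mM final); secreted IL-1B measured by AlphaLISA after 16 hr, decreased signal indicating inhibition.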
MCF10A rereplic – induces DNA re-replication in MCF 10a normal breast cells | Potency, µM (top dose mostly 46.1 µM), inactives show at the highest dose activity, positive = re-replication, hits mostly activators | 2.9% of 350,000 active | MCF 10A DNA re-replication, Hoechst nuclear intensity, 48 h | AID 624296; further: potency means the concentration at half of the fitted maximal effect; % of control where 0% means no effect; nearly all actives have a fitted effect of over 50% in size
PINK1 expr mod – PINK1 expression modulation; PINK1 immunofluorescence, high-content cytometry, 24 h; 0.2% of 410,000 active; Potency, µM (highest dose often 76.6 µM), inactives show at the highest dose activation (PINK1 increase), actives largely listed as activators; active means well fitted activation curve with a large enough effect; inconclusive means small, poorly fitted or top-dose-only effect; cell line not stated here; further: potency means the concentration at half of the fitted maximal effect; % of control where 0% means no effect; nearly all actives have a fitted effect of over 65% in size
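Decision-based qHTS: stable cells, 24 h exposure to five compound concentrations, CCCP as control. Fixed cells stained for PINK1 plus nuclear, mitochondrial and cell markers, cytometer read.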
ATXN2 expr inh – reduces ATXN2 reporter expression in HEK-293 cells; HEK-293 ATXN2-luciferase reporter, luminescence, 24 h; 0.72% of 360,000 active; AID 1745845; Potency, µM (highest dose often 57 µM), for the others: top-dose activity change, negative = inhibition, actives largely listed as inhibitors; further: potency means the concentration at half of the fitted maximal effect; on the % scale 0 is the no-effect control and ±100 the full control effect; nearly all actives have a fitted effect of over 55% in size
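ATXN2-luciferase reporter cells (luciferase flanked by upstream and downstream ATXN2 gene portions) were treated 24 h at 37 °C with compounds at up to 57 uM. SteadyGlo luminescence gave expression; GF-AFC fluorescence gave viability.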
SW480 rerep – DNA re-replication induction in SW480 cells | SW480 DNA re-replication, Hoechst DNA content imaging, 48 h | Potency, µM (titrated, usually from 46.1 µM), for inactives: at the top dose re-replication activation, most hits filed as activators | 1.8% of 340,000 active | AID 624297; further: potency means the concentration at half of the fitted maximal effect; % of control where 0% means no effect; nearly all actives have a fitted effect of over 55% in size
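Per well, 250 cells were exposed to pinned compound for 48 hr. Nuclear DNA was visualised with Hoechst (40 min, 37 C) and total object intensity recorded by fluorescence scanning.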
S2 tox – cell viability loss in ATXN counter-screen | 0.49% of 400,000 active | AID 651635 | Potency, µM (titrated, usually from 56.7 µM), most hits filed as cytotoxic | S2 cells (HEK-293 line with an ATXN2-luciferase reporter) viability, CellTiter-Fluor protease fluorescence, 24 h; further: potency means the concentration at half of the fitted maximal effect; nearly all actives have a fitted effect of over 40% in size
* hit, by the source's call; i = inactive; ? = inconclusive; · = not tested or not shown; [ ] = dose if it differs, or a comment. Only some compounds are listed: those with a hit (about 7.1% of all), similar ones and a draw of the others. Unless noted, the call rests on the fitted dose curve; in most records, active means well fitted curve in the direction sought with a large enough effect; inconclusive means small, poorly fitted or top-dose-only effect, or another doubt; inactive means no such curve, though single readings can be large; an effect the other way counts as inactive or inconclusive.

SMILES | IL-1B inflam inh | MCF10A rereplic | PINK1 expr mod | ATXN2 expr inh | SW480 rerep | S2 tox
COc1ccc(CCN(Cc2nc3ccccc3c(=O)[nH]2)C(=O)c2ccco2)cc1 | 2.9 | 9.8% | 0.8% | 1.4% | 16.7% | i
COCCNc1nc(-c2ccc(N(C)C)cc2)nc2ccccc12 | · | · | 0.3% | · | · | ·
O=C(COC(=O)c1ccccc1C(=O)c1ccccc1)Nc1ccc(SC(F)F)cc1 | -76.8* | 9.5% | 3.8% | 4.4% | -1.0% | i
CCOC(=O)N/N=C\c1ccc([N+](=O)[O-])o1 | 36.8 | -5.1% | · | ? | -1.0% | ?
O=C(Nc1nc2cc3c(cc2s1)OCO3)C1=COCCO1 | 23.5 | ? | 10.6% | ? | 16.4µM* | i
Cc1ccc(O)c(NC(=O)Cc2ccc3ccccc3c2)c1 | -65.3* | -19.1% | 4.6% | 30.7% | 3.5%[9.22 µM] | i
Cc1sc2nc(CN3CCOCC3)nc(Cl)c2c1C | -95.7* | ? | -0.3% | 7.6% | -0.6% | i
O=C(CCNC(=O)c1ccc(Br)cc1)Nc1ccccc1N1CCCCC1 | -80.2* | ? | 3.1% | 5.7% | -644.6% | i
CCOC(=O)c1c(CN(C)C)n(-c2ccc(C)cc2)c2cc(Br)c(O)cc12 | -63.5* | ? | 0.5% | -7.6% | 27.3% | i
Nc1ccc(-n2c(N)c(C(=O)NCc3ccc4c(c3)OCO4)c3nc4ccccc4nc32)cc1 | -14.0 | 16.4µM* | 3.7% | ? | 20.6µM* | i
CCOc1ccccc1NC(=O)N1CC(C)Oc2ccc(Cl)cc21 (centres undefined) | · | · | 2.1% | · | · | ·
Cc1ccccc1NC(=O)C1C2/C=C\CCCCC21 (centres undefined) | 2.9 | -8.0% | 3.9% | 17.7% | -129.1% | i
Cc1sc2nc(C3CC3)nc(SCC(=O)N3c4ccccc4CC3C)c2c1C (centres undefined) | 0.1 | 9.2µM* | 6.6%[38.3 µM] | -21.6% | 14.6µM* | i
Cc1ccccc1OCC(=O)N/N=C/c1ccc([N+](=O)[O-])o1 | 7.6 | 23.1µM* | ? | · | 1.16µM* | ?
O=C1OCCC1S(=O)(=O)c1ccc2ccccc2c1 (centres undefined) | -7.3 | -0.3% | 11.8%[38.3 µM] | -3.2% | 0.0% | i
O=C(COc1nsnc1N1CCOCC1)N/N=C/c1ccccc1O | 48.2 | ? | 4.1% | ? | 18.4µM* | i
Cc1ccc(-c2nc(CCNC(=O)C(=O)Nc3c(C)cccc3C)cs2)cc1 | · | · | 5.5% | · | · | ·
CC(=O)Nc1ccc(-c2cc(-c3ccccc3)nc(-c3ccccc3)n2)cc1 | 2.9 | ? | 6.0% | ? | 0.9% | ?
O=C1NC[C@H](Cc2ccccc2)N(C[C@H]2CCCN2C[C@H](Cc2ccccc2)N2C[C@H](Cc3ccccc3)N(CC3CCCCC3)C(=O)C2=O)C1=O | -78.3* | ? | 1.1% | ? | ? | 17.8µM*
Cc1cc(C)cc(NC(=O)Nc2ccc(NC(=O)c3ccccc3O)cc2)c1 | -5.1 | 18.4µM* | 9.5% | -13.6% | 20.6µM* | i
COc1ccc(NS(=O)(=O)c2ccc(NC(=O)Cc3cccs3)cc2)cc1 | 8.4 | 5.5% | 2.6% | -6.8% | 9.5% | i
O=C(O)C1=C(C(=O)O)C2C=CC1C2 | 13.5 | 7.1% | -0.8% | 1.2% | -4.9% | i
O=C1C=C(NCc2ccccc2)c2ccccc2C1=O | -101.3* | ? | -1.6% | -21.9%[11.3 µM] | 18.4µM* | ?
CCCCn1c(=O)n(-c2cc(OC)ccc2OC)c(=O)c2c3c(sc21)CN(C(C)=O)CC3 | · | · | 2.6% | 1.1% | · | i
COc1cc(CN2CCC3(CCC(CNC(=O)c4ccco4)O3)CC2)cc(OC)c1 (centres undefined) | · | · | 0.5% | · | · | i
SMILES | IL-1B inflam inh | MCF10A rereplic | PINK1 expr mod | ATXN2 expr inh | SW480 rerep | S2 tox
COc1ccc2c(C)cc(SCc3c(C)noc3C)nc2c1 | -12.6 | 11.6µM* | ? | 1.9% | ? | i
COc1ccc(-c2c[n+](CC(=O)N3c4ccccc4Sc4ccccc43)c3n2CCC3)cc1 | -61.5* | ? | ? | -32.0% | -3.4% | i
COc1ccc2c(c1)c(N1CCCC1=O)c(C(=O)Nc1cc(C)c(Cl)cc1OC)n2C | · | · | -1.5% | 2.4% | · | i
O=C(NN1C(=O)c2ccccc2NC1c1ccc([N+](=O)[O-])o1)c1ccc([N+](=O)[O-])cc1 (centres undefined) | -103.8* | ? | -1.7% | -25.7% | ? | ?
O=C(Nc1cccc(C(F)(F)F)c1)N1CCC(CN2CCCCCC2)CC1 | · | · | 1.2% | · | · | ·
COC(=O)c1c(Oc2ccc(Br)cc2)nnc(-c2ccccc2)c1-c1ccccc1 | · | · | 2.5% | -1.2% | · | i
CCN(CC(O)Cn1c2ccccc2c2ccccc21)S(=O)(=O)c1ccc(C)cc1 (centres undefined) | ? | ? | 27.0% | -24.5% | ? | i
CCOC(=O)c1c(NC(=O)CSc2nc3ccccc3[nH]2)sc2c1CC(C)(C)NC2(C)C | -50.5* | ? | -1.2% | -8.4% | 16.4µM* | ?
Cc1ccc(-c2csc(N=C(N)N)n2)cc1 | -60.8* | ? | 6.6% | 16.7% | ? | i
Cc1[nH]c(C)c(C(=O)/C=C/c2ccc([N+](=O)[O-])cc2)c1C | -97.4* | 11.6µM* | 25.8% | · | ? | ?
O=C(Nc1ccc(N2CCOCC2)cc1)c1cnccn1 | -13.4 | -5.0% | 1.7% | 2.51µM* | 2.9% | i
CCCCC12CN3CC(C)(CN(C1)C3c1c(C)[nH]c(=O)[nH]c1=O)C2=O (centres undefined) | · | · | -1.0% | 10.1% | · | i
CCCN(CCC)Cc1c(C(=O)N/N=C/C(C)=C\c2ccccc2)nnn1-c1nonc1N | -68.1* | 13.8% | 4.0% | ? | 19.4% | ?
CC1Cc2ccccc2N1C(=O)CSc1ccccc1 (centres undefined) | 0.5 | -3.4% | -4.4%[38.3 µM] | 19.1% | -8.4% | i
CC(=O)c1cccc(NC(=O)NN2CCN(C)CC2)c1 | -23.6 | -0.1% | -0.3% | -1.1% | 5.8µM* | i
COc1ccc(/C=N/NC(=O)c2[nH]c3ccc(Br)cc3c2-c2ccccc2)cc1 | 78.1 | 0.206µM* | 6.7% | -27.1% | 1.16µM* | i
CCOC(=O)c1c(NC(=O)COC(=O)/C=C/c2ccco2)sc2c1CC(C)(C)NC2(C)C | -68.2* | 0.8% | -2.9% | -29.3% | ? | i
COCCNC(=O)c1ccc2c(Cl)c3c(nc2c1)CCC3 | -6.6 | 2.3% | -1.6% | 23.8% | -3.3% | i
COc1ccc(/C=N/NC(=O)CCC(=O)Nc2ccc(Br)cc2)c(OC)c1 | -74.7* | ? | -3.6% | -32.9% | 6.0% | i
CCc1ccc2c(c1)C(=O)CCC2 | 27.2 | -3.7% | 1.6% | -2.2% | -10.2% | i
